Source: the supplement of paper PMC8728848
The entries come from a sample that favours the strongest signals as a whole.

Key:
Test in all cases: glycan array binding signal (z-score within array); higher = stronger binding
Details in all cases: glycan notation: IUPAC condensed, linker removed
Fuc(a1-2)Gal = molecular target: Fuc(a1-2)Gal
Procedure, shortened: (§1)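 The binding signal is a Z-score computed within each array and averaged over linkers. Arrays of the same protein sequence at different concentrations or buffers were also averaged together. Data originate from 3228 arrays in the Consortium for Functional Glycomics database, kept only where the protein sequence was available.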

[1] = molecular target: Fuc(a1-2)Gal(b1-4)[Fuc(a1-3)]GlcNAc
Procedure, shortened: as §1

[2] = molecular target: Fuc(a1-2)Gal(b1-4)[Fuc(a1-3)]GlcNAc(b1-2)Man(a1-3)[Fuc(a1-2)Gal(b1-4)[Fuc(a1-3)]GlcNAc(b1-2)Man(a1-6)]Man(b1-4)GlcNAc(b1-4)[Fuc(a1-6)]GlcNAc
Procedure, shortened: as §1

Fuc(a1-2)[Gal(a1-3)]Gal = molecular target: Fuc(a1-2)[Gal(a1-3)]Gal
Procedure, shortened: as §1

[3] = molecular target: Fuc(a1-2)[Gal(a1-3)]Gal(b1-4)[Fuc(a1-3)]GlcNAc(b1-3)GalNAc
Procedure, shortened: as §1

[4] = molecular target: Fuc(a1-2)[GalNAc(a1-3)]Gal(b1-3)GalNAc(b1-3)Gal(a1-4)Gal(b1-4)Glc
Procedure, shortened: as §1

Fuc(a1-3)GlcNAc = molecular target: Fuc(a1-3)GlcNAc
Procedure, shortened: as §1

[5] = molecular target: Fuc(a1-3)[Gal(b1-4)]GlcNAc(b1-3)Gal(b1-4)[Fuc(a1-3)]GlcNAc
Procedure, shortened: as §1

[6] = molecular target: Fuc(a1-3)[Gal(b1-4)]GlcNAc(b1-6)GalNAc
Procedure, shortened: as §1

[7] = molecular target: Fuc(a1-3)[Gal(b1-4)]GlcNAc6S
Procedure, shortened: as §1

[8] = molecular target: Fuc(a1-3)[Gal3S(b1-4)]GlcNAc6S
Procedure, shortened: as §1

[9] = molecular target: Gal(b1-3)GalNAc(a1-3)[Fuc(a1-2)]Gal(b1-4)Glc
Procedure, shortened: as §1

[10] = molecular target: Gal(b1-3)GlcNAc(b1-3)Gal(b1-4)GlcNAc(b1-6)[Gal(b1-3)GlcNAc(b1-3)]Gal(b1-4)Glc
Procedure, shortened: as §1

[11] = molecular target: Gal(b1-3)[Neu5Ac(a2-6)]GalNAc
Procedure, shortened: as §1

Gal(b1-4)GlcNAc = molecular target: Gal(b1-4)GlcNAc
Procedure, shortened: as §1

[12] = molecular target: Gal(b1-4)GlcNAc(b1-2)Man(a1-3)[Gal(b1-4)GlcNAc(b1-2)Man(a1-6)][Gal(b1-4)GlcNAc(b1-4)]Man(b1-4)GlcNAc(b1-4)[Fuc(a1-6)]GlcNAc
Procedure, shortened: as §1

[13] = molecular target: Gal(b1-4)GlcNAc(b1-2)Man(a1-6)Man(b1-4)GlcNAc(b1-4)GlcNAc
Procedure, shortened: as §1

[14] = molecular target: Gal(b1-4)GlcNAc(b1-3)Gal(b1-4)GlcNAc(b1-3)GalNAc
Procedure, shortened: as §1

Gal(b1-4)GlcNAc6P = molecular target: Gal(b1-4)GlcNAc6P
Procedure, shortened: as §1

Gal4S(b1-4)GlcNAc = molecular target: Gal4S(b1-4)GlcNAc
Procedure, shortened: as §1

[15] = molecular target: GlcNAc(b1-3)Gal(b1-4)GlcNAc(b1-2)Man(a1-3)[GlcNAc(b1-3)Gal(b1-4)GlcNAc(b1-2)Man(a1-6)]Man(b1-4)GlcNAc(b1-4)GlcNAc
Procedure, shortened: as §1

GlcNAc(b1-3)GalNAc = molecular target: GlcNAc(b1-3)GalNAc
Procedure, shortened: as §1

[16] = molecular target: GlcNAc(b1-3)[GlcNAc(b1-6)]Gal(b1-4)GlcNAc
Procedure, shortened: as §1

[17] = molecular target: GlcNAc(b1-4)Gal(b1-4)GlcNAc
Procedure, shortened: as §1

[18] = molecular target: GlcNAc(b1-4)[GlcNAc(b1-6)]GalNAc
Procedure, shortened: as §1

[19] = molecular target: GlcNAc(b1-6)Gal(b1-4)GlcNAc
Procedure, shortened: as §1

[20] = molecular target: Man(a1-2)Man(a1-3)[Man(a1-2)Man(a1-6)]Man(a1-6)[Man(a1-2)Man(a1-2)Man(a1-3)]Man
Procedure, shortened: as §1

[21] = molecular target: Man(a1-3)[Man(a1-6)]Man(a1-6)[Man(a1-3)]Man(b1-4)GlcNAc(b1-4)GlcNAc
Procedure, shortened: as §1

[22] = molecular target: Neu5Ac(a2-3)Gal(b1-3)GalNAc6S
Procedure, shortened: as §1

[23] = molecular target: Neu5Ac(a2-3)Gal(b1-3)GlcNAc(b1-6)GalNAc
Procedure, shortened: as §1

B1: Siglec-9 (Homo sapiens), Q9Y336 (protein)
chain: MLLLLLPLLWGRERAEGQTSKLLTMQSSVTVQEGLCVHVPCSFSYPSHGWIYPGPVVHGYWFREGANTDQDAPVATNNPARAVWEETRDRFHLLGDPHTKNCTLSIRDARRSDAGRYFFRMEKGSIKWNYKHHRLSVNVTALTHRPNILIPGTLESGCPQNLTCSVPWACEQGTPPMISWIGTSVSPLDPSTTRSSVLTLIPQPQDHGTSLTCQVTFPGASVTTNKTVHLNVSYPPQNLTMTVFQGDGTVSTVLGNGSSLSLPEGQSLRLVCAVDAVDSNPPARLSLSWRGLTLCPSQPSNPGVLELPWVHLRDAAEFTCRAQNPLGSQQVYLNVSLQSKATSGVTQGVVGGAGATALVFLSFCVIFVVVRSCRKKSARPAAGVGDTGIEDANAVRGSASQGPLTEPWAEDSPPDQPPPASARSSVGEGELQYASLSFQMVKPWDSRGQEATDTEYSEIKIHR
glycan array binding signal (z-score) (Fuc(a1-2)Gal): -0.211 | glycan array binding signal (z-score) [1]: -0.153 | glycan array binding signal (z-score) [2]: -0.277 | glycan array binding signal (z-score) (Fuc(a1-2)[Gal(a1-3)]Gal): -0.193 | glycan array binding signal (z-score) [3]: -0.269 | glycan array binding signal (z-score) [4]: -0.125 | glycan array binding signal (z-score) (Fuc(a1-3)GlcNAc): -0.293 | glycan array binding signal (z-score) [5]: 0.166 | glycan array binding signal (z-score) [6]: -0.063 | glycan array binding signal (z-score) [7]: 3.1 | glycan array binding signal (z-score) [8]: -0.041 | glycan array binding signal (z-score) [9]: -0.434 | glycan array binding signal (z-score) [10]: -0.039 | glycan array binding signal (z-score) [11]: -0.173 | glycan array binding signal (z-score) (Gal(b1-4)GlcNAc): -0.244 | glycan array binding signal (z-score) [12]: -0.418 | glycan array binding signal (z-score) [13]: -0.333 | glycan array binding signal (z-score) [14]: -0.054 | glycan array binding signal (z-score) (Gal(b1-4)GlcNAc6P): -0.074 | glycan array binding signal (z-score) (Gal4S(b1-4)GlcNAc): -0.304 | glycan array binding signal (z-score) [15]: -0.042 | glycan array binding signal (z-score) (GlcNAc(b1-3)GalNAc): -0.152 | glycan array binding signal (z-score) [16]: -0.322 | glycan array binding signal (z-score) [17]: 0.012 | glycan array binding signal (z-score) [18]: -0.132 | glycan array binding signal (z-score) [19]: -0.081 | glycan array binding signal (z-score) [20]: -0.055 | glycan array binding signal (z-score) [21]: -0.007 | glycan array binding signal (z-score) [22]: 1.05 | glycan array binding signal (z-score) [23]: 0.961
